About 17,000 (5.5%) of roughly 310,000 compounds were called active. Not shown: some 11% with an inconclusive outcome. The entries come from a sample that favours actives as a whole. Values without a mark were called inactive. Calls come from the whole dose curve; as a rule, active = well fitted inhibition curve with a large enough effect; inconclusive = small, poorly fitted or top-dose-only effect, or effect the other way; inactive = no such curve, though single readings can be large or run the other way.
target: Nuclear receptor ROR-gamma (Mus musculus) (UniProt P51450); test: qHTS for inhibitors of ROR gamma transcriptional activity; details: Drosophila S2 Gal4-RORgamma UAS-luciferase reporter, 20 h; series mostly up to 53.6 µM; activity change, negative = inhibition: at the top concentration; note: nearly all actives have a fitted effect of over 60% in size
Outline: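 Drosophila Schneider cells stably carrying a metallothionein-driven Gal4 DBD–ROR gamma fusion and a UAS-Photinus luciferase reporter were exposed to compound for 1 hr, then induced with copper sulfate (700 uM final) for 20 hr at ambient temperature before luminescence reading.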
% is set by controls: 0 for no effect and ±100 for the full control effect; potency is the fitted concentration of half-maximal effect.

Nuclear receptor ROR-gamma (Mus musculus), sequence (P51450 whole entry, looked up, the tested form may be a part): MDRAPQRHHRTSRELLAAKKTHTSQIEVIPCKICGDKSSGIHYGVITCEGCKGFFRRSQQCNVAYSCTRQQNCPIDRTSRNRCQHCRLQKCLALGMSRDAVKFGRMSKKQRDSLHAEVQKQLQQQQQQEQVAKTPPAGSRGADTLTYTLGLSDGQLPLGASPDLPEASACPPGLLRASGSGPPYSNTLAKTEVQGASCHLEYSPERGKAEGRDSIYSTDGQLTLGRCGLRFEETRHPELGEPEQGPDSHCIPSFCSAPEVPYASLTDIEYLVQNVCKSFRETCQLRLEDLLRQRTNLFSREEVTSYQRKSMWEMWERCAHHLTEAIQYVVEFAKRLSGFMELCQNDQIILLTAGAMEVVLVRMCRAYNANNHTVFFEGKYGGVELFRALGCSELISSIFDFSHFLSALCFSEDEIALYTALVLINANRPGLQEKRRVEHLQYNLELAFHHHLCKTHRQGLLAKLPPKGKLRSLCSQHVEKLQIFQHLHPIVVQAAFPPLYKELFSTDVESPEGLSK

Row | SMILES | activity change, negative = inhibition | Potency
1 | COC(=O)c1sc(=S)n(-c2ccccc2)c1N | 0.645% | 
2 | CCC(=O)Nc1ccc(C(=O)NNC(=O)c2ccc(Cl)cc2)cc1 | 10% | 
3 | O=C(CCc1nc2ccccc2c(=O)[nH]1)OCC(=O)c1cccc(Cl)c1 | -5% | 
4 | Cc1ccc(C)c(NC(=S)NNC(=O)c2csc(C)c2)c1 |  | 3.55 µM (active)
5 | O=C(c1c(F)cccc1F)N1CCN(c2ncc(Br)cn2)CC1 | 11.8% | 
6 | CCCCCCC(=O)N(O)C1CC(=O)N(c2ccccc2)C1=O (stereo not given) |  | 2.82 µM (active)
7 | COc1ccc(N2CCN(Cc3nnc(-c4ccccc4)o3)CC2)cc1 | 2.46% | 
8 | CCn1c(=O)c(=O)[nH]c2c(=O)oc3ccc(S(=O)(=O)Nc4ccc(OC)cc4)cc3c21 | 3.51% | 
9 | O=C(N/N=C/c1ccc2c(c1)OCO2)C(=O)N1CCCC1 | -1.04% | 
10 | O=c1c(-c2ccc(F)cc2)nc2cnc(N3CCNCC3)nc2n1Cc1cccs1 | -5.47% | 
11 | Cn1sc(NC(=O)c2ccccc2)nc1=O | 4.29% | 
12 | C=CCC(Nc1ccccc1)c1cccc(OC)c1OC (stereo not given) | 10.5% | 
13 | CN1CCN(Cc2c(C(=O)N3CCc4ccccc4C3)nc3ccc(Cl)cn23)CC1 | -0.791% | 
14 | CN(C)C(=S)Nc1ccc(Br)cc1Cl | -7.55% | 
15 | COc1ccccc1/C=C1\SC(=O)N(CCC(=O)N(C)C2CCS(=O)(=O)C2)C1=O (stereo not given) | -41.4% | 
16 | COc1ccc(C)cc1NC(=O)NCCCCc1ccccc1 | 33.6% | 
17 | COc1ccc(CCNC(=O)CCC(=O)NC2CCCCC2)cc1OC | 16.7% | 
18 | CCc1cc(-c2nnc(SCC(=O)NC3CC3)n2C)cs1 | 3.75% | 
19 | O=C(CCOc1ccccc1)NCc1ccccc1 | 5.22% [at 0.365 µM] | 
20 | Cc1[nH]n(-c2ccccc2)c(=O)c1/C=N/NC(=O)c1ccoc1C |  | 0.251 µM (active)
21 | Cc1c2cnn(CC(=O)NCc3ccccn3)c(=O)c2c(C)n1Cc1ccc(Cl)cc1 | 4.88% | 
22 | O=C(Cc1ccc2c(c1)CCCC2)Nc1ccccc1Cl | 8.31% | 
23 | Cc1cc(=O)oc2c3c(cc(OCC(=O)NCc4ccccn4)c12)OC(C)(C)CC3 | 5.08% | 
24 | COc1ccc2nc(C)cc(Nc3cccc(C(=O)O)c3)c2c1 | 34.5% | 
25 | O=C(CCc1nnc2ccc(NCc3ccccc3Cl)nn12)NCC1CCN(C2CCCC2)C1 (stereo not given) | 0.106% | 
26 | COc1cc2cc(C(=O)N/N=C/c3cccc(OC)c3OC)[nH]c2cc1OC | 21.4% | 
27 | COc1ccc(-c2nc3ccccc3n2CCC(C)C)cc1OC |  | 11.2 µM (active)

Row | SMILES | activity change, negative = inhibition | Potency
28 | Cc1cc(C)c2c(NC(=O)C3CC3)nn(C)c2n1 | 10.5% | 
29 | COc1ccc(/C=C2\SC(=N)N(c3ccc(F)cc3)C2=O)cc1 | -15% | 
30 | CC(=O)c1c(C)oc2ccc(NS(=O)(=O)c3ccccc3)cc12 | 13.9% | 
31 | COc1ccccc1CNC(=O)C1CCN(S(=O)(=O)c2ccc3c(c2)OCCO3)CC1 | -14.7% | 
32 | CCN(CC(=O)Nc1ccc(Cl)c(S(=O)(=O)N(C)C)c1)Cc1nc2ccccc2c(=O)[nH]1 |  | 12.6 µM (active)
33 | Cc1cccc(-n2c(C)cc(/C=N\NC(=O)c3cccs3)c2C)c1 |  | 10 µM (active)
34 | Cc1cc(/C=N/n2cnnc2)c(C)n1-c1cccc(C(=O)O)c1 | -25.7% | 
35 | Cc1cc(C)c(OCC(=O)N/N=C/c2ccco2)c(C)c1 | -10.1% | 
36 | CCCC(O)(CCC)C(=O)NN(C(=O)CCl)c1cccc(C)c1 |  | 15.8 µM (active)
37 | Cc1cc(C)n(-c2nc(SCC(=O)N3CCCC3)c3c4c(sc3n2)CCCC4)n1 |  | 6.31 µM (active)
38 | Cc1ccc(C)c2[nH]c(=O)c(CN(Cc3cccnc3)C(=S)NCc3ccco3)cc12 | 30.7% | 
39 | COc1ccc(CC(=O)NC(C)CCc2ccccc2)cc1 (stereo not given) | 16.8% | 
40 | COc1ccc(Cl)cc1C(=O)NNC(=O)c1nc2nc(C)cc(C)n2n1 | -7.86% | 
41 | CCOc1cc(C2C(C(=O)c3ccco3)=C(O)C(=O)N2Cc2ccccc2)ccc1O (stereo not given) | -17.1% | 
42 | CC(=O)NC(Cc1c[nH]c2ccccc12)C(=O)NCCc1ccccc1 (stereo not given) | 6.43% [at 1.91 µM] | 
43 | COc1cccc(CSc2nc3nc(C)cc(C)n3n2)c1 | 1.6% | 
44 | Cc1ccc(NC(=O)c2cc3ccccc3o2)cc1 | -8.5% | 
45 | Cc1ccc(NC(=S)NCCc2ccc(Cl)cc2)c(C)c1 |  | 2.82 µM (active)
46 | Cc1c(CN2CC[C@@H](N3CCN(c4ccccn4)CC3)[C@H](O)C2)[nH]c2ccc(F)cc12 | 10.1% | 
47 | COc1ccc(-c2n[nH]c(C)c2-c2ccc(OC)c(OC)c2)c(O)c1 |  | 10 µM (active)
48 | COC(=O)c1ccc(NC(=S)Nc2cccc(C)n2)cc1 |  | 2 µM (active)
49 | CCOC(=O)C1CCN(Cc2nnc(-c3cccc(Br)c3)o2)CC1 | -2.39% | 
50 | CC(Oc1ccc(Cl)cc1Cl)C(=O)/C=C/N(C)C (stereo not given) | -4.84% | 
51 | Cc1noc(C)c1/C=N/Nc1ccc2ccccc2n1 | 18.6% | 
52 | Cc1occc1C(=O)Nc1nnc(C2CCCCC2)s1 | 0% [at 10 µM] | 
53 | CC1CC(C)CN(C(=O)C2CC(=O)N(c3ccc(F)cc3)C2)C1 (stereo not given) | -8.45% | 
54 | Cc1nn(CC(=O)Nc2nc3ccccc3s2)c(C)c1[N+](=O)[O-] | 5.91% | 

Row | SMILES | activity change, negative = inhibition | Potency
55 | Cn1c(C(=O)NCCc2ccsc2)cc2c(=O)n(C)c3ccccc3c21 | 27% | 
56 | O=S(=O)(c1ccccc1)N(Cc1cccc(F)c1)c1ccccc1 | 2.19% | 
57 | COc1cccc(-c2nnc(NC(=O)c3ccc(S(=O)(=O)N(CC(C)C)CC(C)C)cc3)o2)c1 |  | 0.282 µM (active)
58 | Cn1c(CCc2ccccc2)nnc1SCC(N)=O | 6.86% | 
59 | CCCCCCC(O)(CCN1CCCCC1)c1ccccc1 (stereo not given) | -0.158% | 
60 | NC(=O)c1ccc(NC(=O)COC(=O)C(Cc2ccccc2)NC(=O)c2ccccc2)cc1 (stereo not given) | -24.2% | 
61 | Cc1ccc(NC(=O)CSCC(=O)NC2CCCCC2)cc1 | -0.956% | 
62 | COc1ccc(Cc2nc(-c3ccccn3)no2)cc1OC | -6.71% | 
63 | COc1ccc(S(=O)(=O)NNC(=O)Nc2ccc(C)cc2)c(OC)c1 | -9.69% | 
64 | O=C1CCN(C(=S)NCCc2ccccc2)CC1 | 6.62% | 
65 | C/C(=N\NC(=O)Cc1ccccc1[N+](=O)[O-])c1cccnc1 | 26.2% | 
66 | Oc1ccccc1-c1cc(-c2ccc(Cl)cc2)n[nH]1 |  | 7.08 µM (active)
67 | CCC(C)N1C(=S)SC(C)(C)C1N(O)C(=O)NC1CCCCC1 (stereo not given) | -15.4% | 
68 | O=C(COc1ccc(Cl)cc1Cl)N/N=C/c1ccccn1 |  | 12.6 µM (active)
69 | CCn1c(C)c(C)c2cc(C(=O)N3CCN(c4cccc(C)c4C)CC3)ccc21 | 2.35% | 
70 | CC(=O)N1c2ccc(S(=O)(=O)N3CCCC(C(=O)Nc4ccc(C)cc4C)C3)cc2CC1C (stereo not given) | 39.3% | 
71 | COc1cccc(NC(=S)N(CCc2c(C)[nH]c3ccccc23)Cc2ccco2)c1 |  | 11.2 µM (active)
72 | CC(C)(C)NS(=O)(=O)c1ccc(NC(=O)C2CCCO2)cc1 (stereo not given) | 1.02% | 
73 | OC(c1nc2ccccc2[nH]1)C(O)C(O)C(O)c1nc2ccccc2[nH]1 (stereo not given) | 20.1% | 
74 | COc1ccc2nc(Nc3nc4cc5c(cc4s3)OCCO5)sc2c1 |  | 12.6 µM (active)
75 | CCc1ccccc1NC(=O)c1ccc2snnc2c1 | -1.7% | 
76 | Nc1c(Cl)cc(-c2csc(N3CCCC3c3nc4cc(Cl)c(Cl)cc4n3CCOCCO)n2)cc1Cl (stereo not given) |  | 14.1 µM (active)
77 | O=C(NCCc1cccc(F)c1)C1CCCN(c2nc3ccccc3s2)C1 (stereo not given) | 7.11% | 
78 | Cc1ccc(C(=O)NCC(=O)OCc2nnc(-c3ccccc3)o2)cc1 | 23.9% | 
79 | COc1ccc(S(=O)(=O)N2CCOCC2)cc1C(=O)Nc1nc2ccccc2s1 | -12.9% | 
80 | Cc1ccc(CNC(=O)C2CCCN2S(=O)(=O)c2ccc3c(c2)C(C)(C)C(=O)N3C)cc1 (stereo not given) | -3.5% | 
81 | O=C(c1cncc(Br)c1)N1CCN(c2ccc([N+](=O)[O-])cc2)CC1 | 34.5% | 

Row | SMILES | activity change, negative = inhibition | Potency
82 | CCOc1ccc(NC(=O)c2cccc3c2C(=O)N(CC2CCCO2)C3)cc1 (stereo not given) | -32.5% | 
83 | O=C(Nc1ccncc1)Nc1ccc(F)cc1 | -6.05% | 
84 | CN(C)CCSc1nc(N)c2c3c(sc2n1)COC(C)(C)C3 | -36.3% | 
85 | CC1(C)CCCC2=C1CC1C(=O)N(c3ccccc3)C(=O)C1C2 (stereo not given) | -12.1% | 
86 | COCCNC(=O)C1CCN(C(=O)C2CC(=O)N(c3ccc(C)cc3)C2)CC1 (stereo not given) | -3.92% | 
87 | N#Cc1ccc(CSc2ncccn2)cc1 | -36.2% [at 1.91 µM] | 
88 | O=C(Nc1ccncc1)c1ccc([N+](=O)[O-])cc1Cl | -3.39% | 
89 | CC(C)NS(=O)(=O)c1ccc(OCC(=O)NC2CCCCCC2)cc1 | -17.8% | 
90 | CCn1c(NCCc2ccc(OC)c(OC)c2)nc2c1c(=O)n(C)c(=O)n2C | 15% | 
91 | Clc1ccccc1-c1cc(NCCN2CCOCC2)ncn1 | -6.31% | 
92 | COCCNc1nc(-n2nc(C)cc2C)nc2sc3c(c12)CCCC3 |  | 0.562 µM (active)
93 | C=CCOc1c(CNn2cn[nH]c2=S)cccc1OC |  | 11.2 µM (active)
94 | C=CCNC(=S)NNC(=O)c1cc(Cl)ccc1OC | 27.5% | 
95 | COc1cccc(C(=O)Nc2ccc(N3CCCC3)cc2)c1 | 7.72% | 
96 | COc1cccc(/C=N/NC(=O)c2cccc([N+](=O)[O-])c2)c1OS(=O)(=O)c1ccc(C)cc1 | -19.9% | 
97 | CCn1ccnc1CNC(=O)CC1C(=O)NCCN1Cc1ccc(F)cc1Cl (stereo not given) | 8.52% | 
98 | O=C(N/N=C/c1cccc(O)c1)c1cc2c(ccc3ccccc32)o1 | -1.2% | 
99 | O=C(CCNS(=O)(=O)c1cccs1)N1CCN(c2ccc(F)cc2)CC1 | 1.55% | 
100 | CCn1cc(/C=C(\NC(=O)c2ccc(C)cc2)C(=O)NCCN2CCOCC2)c2ccccc21 | 6.77% | 
101 | COCCNC(=O)CN(Cc1ccco1)C(=O)CCC(=O)Nc1nccs1 | -1.62% | 
102 | CC(C(=O)Nc1ccc(O)c(C(=O)O)c1)N1C(=O)/C(=C/c2cccs2)SC1=S (stereo not given) | -1.15% | 
103 | COc1cc(/C=N/O)cc(Br)c1OS(=O)(=O)c1ccc(C)cc1 |  | 14.1 µM (active)
104 | CCN1/C(=C/C(=S)Nc2ccccc2)Sc2ccccc21 |  | 3.16 µM (active)
105 | [2H]C(CCOS(N)(=O)=O)c1ccccc1 (stereo not given) | -1.7% | 
